Assay results from PubChem BioAssay.
Several values for one entry are separate records, joined by “and”; a condition that tells them apart may be missing. Identical values can stand only once. Some structures have more than one record in an assay (separate samples or runs), and their calls can disagree. Activity calls are given as the source filed them.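 Rule for the calls, unless noted: active = compounds whose cell count with miR-34 switched on is under 0.7 times the count with it off; inactive = the rest.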

Tests used:
[1] = sensitizers of A549 cells to miR-34 induction, primary screen, imaging, A549 dox-inducible miR-34, nuclei and caspase counts (AID 1347080); conditions: A549 miR-34 inducible, Hoechst nuclei count, 48 h; note: test concentration not given here
[2] = survival rescue of mitochondrial mutant cells in low glucose, primary screen, MELAS cybrids, Rieske KO mouse fibroblasts, CellTiter-Glo (AID 1508586;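 active = mean z-score across replicates of 1.96 or higher in either the MELAS or the Rieske mutant cell line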;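 note: test concentration not given here; z relative to plate mean and SD of compound and empty wells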)
[3] = viability rescue of complex I mutant cybrids, primary screen, cell-based, galactose medium, ATP luminescence (AID 1645843;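 active = z-score of at least 1.8 in each of two replicates, scored against plate mean and spread of sample wells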;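 note: positive z means more ATP and so rescue of galactose-driven cybrid death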); conditions: complex I mutant cybrid cells, 72 h, stronger effect = higher value
[4] = stronger effect = lower value, cell number ratio, induced over uninduced
[5] = measured here: relative caspase fold change +Dox/-Dox
[6] = measured here: total cells with miR-34 induction, stronger effect = lower value
[7] = measured here: total cells without miR-34 induction
[8] = MELAS cybrid survival, CellTiter-Glo 48 h, stronger effect = higher value
[9] = Rieske KO mouse fibroblast survival, CellTiter-Glo 72 h

Row | SMILES | fold change [1, 4] | fold change [1, 5] | cell count [1, 6] | cell count [1, 7] | z-score [2, 8] | z-score [2, 9] | z-score [3]
1 | CC1OC(OC2C(CO)OC(OC3C(CO)OC(O)C(O)C3O)C(O)C2O)C(O)C(O)C1NC1C=C(CO)C(O)C(O)C1O (centres undefined) | 0.923 (inactive) and 1.03 (inactive) | 1.2 and 0.703 | 9530 and 7300 | 10300 and 7090 | -0.375 (inactive) | -0.157 | 0.475 (inactive)
2 | COc1ccc2[nH]cc(CCC(=O)O)c2c1 | 0.879 (inactive) | 0.282 | 8310 | 9460 | 0.323 (inactive) | -0.35 | 0.275 (inactive)
3 | Cc1csc(CNc2nccc(-c3cn(C)nc3C)n2)n1 | 0.888 (inactive) | 0.815 | 8410 | 9480 | -0.307 (inactive) | 0.16 | -0.445 (inactive)
4 | COc1cccc2c(=O)n(Cc3ccc4ncccc4c3)cnc12 | 0.883 (inactive) | 1.22 | 8080 | 9140 | -0.263 (inactive) | -0.193 | -0.28 (inactive)
5 | COc1ccc(CN(C)C(=O)Nc2nc(C)n(C)n2)c2cccnc12 | 0.889 (inactive) | 0.916 | 8870 | 9980 | 0.16 (inactive) | -0.562 | -0.55 (inactive)
6 | COc1cc(Cn2cnc3nccnc3c2=O)cc(OC)c1 | 0.919 (inactive) | 2.53 | 9000 | 9790 | -0.417 (inactive) | -0.582 | -0.515 (inactive)
7 | Cc1nc(C(=O)O)nn1-c1cc(Cl)cc(Cl)c1 | 0.931 (inactive) | 0.603 | 8310 | 8930 | -0.498 (inactive) | -0.479 | 0.61 (inactive)
8 | CC(=O)NCC1CN(c2ccc(N3CCOCC3)c(F)c2)C(=O)O1 (centres undefined) | 0.917 (inactive) and 0.981 (inactive) | 1.72 and 0.989 | 6880 and 7480 | 7500 and 7630 | -0.285 (inactive) | 0.466 | 0.65 (inactive)
9 | CN1CCN(Cc2cccc3cccnc23)CC1CCO (centres undefined) | 0.928 (inactive) | 1.86 | 8360 | 9010 | 0.709 (inactive) | -1.63 | -0.585 (inactive)
10 | O=c1ccn2c(n1)OC1C(O)C(CO)OC12 (centres undefined) | 0.869 (inactive) | 0.596 | 8620 | 9930 | 0.627 (inactive) | -0.112 | 0.87 (inactive)
11 | Cc1ccc(NC(=O)c2ccc3nccnc3c2)cn1 | 0.855 (inactive) | 1.41 | 8560 | 10000 | 0.00943 (inactive) | -0.47 | -0.48 (inactive)
12 | CC(C)n1cc(-c2cc(C(=O)N(C)Cc3cccnc3)c3cc(F)ccc3n2)cn1 | 0.861 (inactive) | 1.63 | 9060 | 10500 | -0.238 (inactive) | 0.816 | -0.535 (inactive)
13 | COc1ccc(C(=O)O)cc1 | 0.947 (inactive) | 0.667 | 9110 | 9620 | -0.37 (inactive) | -0.0461 | -0.635 (inactive)
14 | COc1ccc(-n2cccn2)c(-c2nnc3ccccn23)c1 | 0.89 (inactive) | 0.706 | 8500 | 9550 | -0.172 (inactive) | -0.541 | -0.55 (inactive)
15 | CC(=O)Nc1cccc(-c2nn(CC(=O)Nc3cnn(C)n3)c3ccccc23)c1 | 0.885 (inactive) | 1.89 | 8450 | 9550 | -0.345 (inactive) | 0.241 | -0.43 (inactive)
16 | Cn1c(=O)c2c(nc(N3CCNCC3)n2Cc2ccccc2)n(C)c1=O | 0.839 (inactive) | 0.525 | 7900 | 9410 | -1.69 (inactive) | -0.314 | 0.525 (inactive)
17 | CC(C)C1CCC(C(=O)NC(Cc2ccccc2)C(=O)O)CC1 (centres undefined) | 0.94 (inactive) and 0.917 (inactive) | 2.3 and 1.08 | 9290 and 9300 | 9880 and 10100 | -0.394 (inactive) | 0.0104 | 0.805 (inactive)
18 | CCSCCNc1nccc(-c2cn(C)nc2C)n1 | 0.861 (inactive) | 2.06 | 8420 | 9770 | -0.242 (inactive) | 0.458 | -0.585 (inactive)
19 | Cc1nn(C)cc1-c1ccnc(NCC(C)Oc2cccnc2)n1 (centres undefined) | 0.898 (inactive) | 1.28 | 8650 | 9640 | -0.961 (inactive) | 0.57 | -0.525 (inactive)
20 | Cc1cccc(C)c1OCC(=O)O | 0.919 (inactive) | 0.272 | 8740 | 9510 | 0.26 (inactive) | 0.0496 | 0.75 (inactive)
21 | Cc1nc(NC(=O)NCc2cccc(Cl)c2)nn1C | 0.889 (inactive) | 2.08 | 8140 | 9160 | 7.52 (active) | 0.00105 | -0.605 (inactive)
22 | CCOC(=O)C1=C(C)NC(C)=C(C(=O)OCC)C1c1ccccc1C=CC(=O)OC(C)(C)C | 0.635 (active) and 0.971 (inactive) | 1.57 and 0.602 | 2050 and 7220 | 3220 and 7430 | -0.107 (inactive) | -0.188 | -1.44 (inactive)
23 | O=C(NCCOc1cccnc1)c1ccc2ncsc2c1 | 0.858 (inactive) | 1.5 | 7900 | 9210 | 0.0996 (inactive) | -0.557 | -0.56 (inactive)
24 | O=C(O)c1ccc(-c2ccccc2C(F)(F)F)o1 | 0.879 (inactive) | 0.45 | 8380 | 9530 | 0.000745 (inactive) | -0.553 | 0.155 (inactive)
25 | CN1CCN(NC(=S)Nc2ccc(S(N)(=O)=O)cc2)CC1 | 0.87 (inactive) | 0.82 | 8440 | 9700 | -0.739 (inactive) | 0.101 | 0.425 (inactive)
26 | Cc1c(Br)c(=O)oc2c(Br)c(O)ccc12 | 0.86 (inactive) | 0.806 | 8490 | 9870 | 0.723 (inactive) | -0.168 | -0.145 (inactive)
27 | Cc1ncsc1-c1ccn(CC(=O)Nc2ccnn2C2CCCCC2)n1 | 0.823 (inactive) | 0.676 | 7140 | 8680 | -0.424 (inactive) | 0.121 | -0.57 (inactive)
